Experimental data published in PubChem BioAssay (NCATS).
Calls of active or inactive are those of the source. Calls follow the shape of the dose curve; as a rule, active = well fitted curve in the direction sought with a large enough effect; inconclusive = small, poorly fitted or top-dose-only effect, or effect the other way, or another doubt; inactive = no such curve, though single readings can be large or run the other way.

Test: qHTS for inhibitors of adenylyl cyclases using a fission yeast platform: a pilot screen against the NCATS LOPAC library (AID 1347410)
Conditions: S. pombe CHP2027, fbp1-GFP fluorescence, 18 h, yeast expressing mammalian AC9 and human GNAS; series mostly up to 57.5 µM
From the text: PI: Charles S. Hoffman Ph.D
Boston College, 140 Commonwealth Ave., Chestnut Hill, MA
Assay Development and Screening Technology Laboratory (ADST)
National Center for Advancing Translational Sciences (NCATS), Rockville, MD
National Institute of Health (NIH), Bethesda, Maryland
The fission yeast Schizosaccharomyces pombe uses a cAMP signaling pathway to link glucose-sensing to Protein Kinase A activity in order to regulate cell growth, sexual development, gluconeogenesis, and exit from stationary phase. Here, we describe the successful functional expression of all ten mammalian adenylyl cyclase (AC) genes, along with the human GNAS G-alpha gene in this organism. By measuring expression of a PKA-repressed fbp1-GFP reporter together with direct measurements of intracellular cAMP levels, one can detect both basal AC activity from all ten AC genes as well as GNAS-stimulated activity from eight of the nine transmembrane ACs (tmACs; AC2-AC9).
Further confirmation and validation of active compounds lead to the identification of diphenyleneiodonium chloride (DPI) as an inhibitor of basal AC activity. This fluorescence based fbp1-GFP-GNAS screening technology could facilitate the development of therapeutic compounds that target GNAS or the ACs, an area in which there is significant unmet need.
The gain-of-signal output is not substantially affected by cytotoxic compounds within the library.
Getz RA, et al., A fission yeast platform for heterologous expression of mammalian adenylyl cyclases and high throughput screening, Cellular Signaling, 2019, 60: 114-121. doi.org/10.1016/j.cellsig.2019.04.010.
PROTOCOL TABLE (as described by Inglese J, Shamu CE and Guy RK. 2007)
SEQUENCE No. (e.g., 1, 2, 3, etc.); […] (e.g., Cells, Incubation, Reagent, etc.); VALUE; DESCRIPTION.
1; Dispense growth medium; 2 uL; black, clear bottom, low base, 1536-well Aurora assay plate.
2; Compounds and control; 23 nL; Kalypsis pin tool (Wako USA) equipped with a 1536-well pin head to transfer to the assay plates.
3; Dispense yeast cells; 2 uL; CHP2027 cells.
4; Incubation; 18 hours (dark at 30C); Non-humidified microbial incubator.
5; Detector; 425V; Fluorescence; laser scanning cytometry.
NOTES (numbers refer to Sequence numbers above)
1. S. pombe growth medium EMM containing histidine, lysine, and uracil was initially dispensed into the assay plate to avoid yeast contamination using a Multidrop Combi dispenser (Thermo Fisher Scientific).
2. 10 mM stock solution of DPI (Sigma-Aldrich D2926) dissolved in DMSO was used as a 16-point dose response positive control, while 1.11 mM DPI stock solution was used as a single point max response positive control. Solvent DMSO was used as the negative control. Control DPI was transferred as a single-dose (column 3; rows 1-32; 1.11 mM stock), and multi-dose (column 4; rows 1-32; 10mM stock; 1:1.5 dilution; 16pnt titration) positive controls. Vehicle control DMSO was pinned into column 1-2, rows 1-32. Lopac compounds were pinned into columns 5-48 resulting to a final concentration range 57 µM to 78.4 nMControl DPI stock (10 mM) was prepared by dissolving 10 mg in 3.18 mL DMSO; while 1.11 mM DPI stock was prepared by mixing 100 uL of 10 mM DPI with 800 uL DMSO. To create the control plates, we initially start with a 384-well compound working plate. With a repeater pipette, (a.) 16 uL/well of 1.11 mM DPI was added to column 3; (b.) 16 uL/well of DMSO was added into rows 2-16 of column 4; (c.) 50 uL/well of DPI added to rows 1 and 2 of column 4; (d.) 32 uL serial dilution (two-thirds-fold) from rows 2 to 16 of column 4 with manual pipette. From the 384-well compound working plate, 7 uL of respective control compound was transferred to respective columns of the 1536-well compound plate using a multichannel pipette.
3. S. pombe CHP2027 (AC9-GNAS-PDE4D2) expressing fbp1-GFP cells were grown at 30C in EMM medium containing histidine, lysine, and uracil. […]

SMILES	outcome
CN(Cc1cnc2nc(N)nc(N)c2n1)c1ccc(C(=O)N[C@@H](CCC(=O)O)C(=O)O)cc1	inactive
Nc1c2c(nc3ccccc13)CCCC2	inactive
O=C(c1ccc(OCCN2CCCCC2)cc1)c1c(-c2ccc(O)cc2)sc2cc(O)ccc12	inactive
CCOC(=O)Nc1ccc(NCc2ccc(F)cc2)nc1N	inactive
CN1C(C(=O)Nc2ccccn2)=C(O)c2ccccc2S1(=O)=O	inactive
CC#C[C@]1(O)CC[C@H]2[C@@H]3CCC4=CC(=O)CCC4=C3[C@@H](c3ccc(N(C)C)cc3)C[C@@]21C	inactive
Clc1ccccc1C(c1ccccc1)(c1ccccc1)n1ccnc1	inactive
COc1cc2c(c(OC)c1OC)-c1ccc(OC)c(=O)cc1[C@@H](NC(C)=O)CC2	inactive
CN(C)CCOC(c1ccccc1)c1ccccc1	inactive
CN1CCC(=C2c3ccccc3C=Cc3ccccc32)CC1	inactive
CCC1(C)CC(=O)NC1=O (stereo not given)	inactive
CC(C)NCC(O)c1ccc(O)c(O)c1 (stereo not given)	inactive
Cc1ccc(C(=O)Nc2ccc(S(=O)(=O)O)c3cc(S(=O)(=O)O)cc(S(=O)(=O)O)c23)cc1NC(=O)c1cccc(NC(=O)Nc2cccc(C(=O)Nc3cc(C(=O)Nc4ccc(S(=O)(=O)O)c5cc(S(=O)(=O)O)cc(S(=O)(=O)O)c45)ccc3C)c2)c1	inactive
CN(CCOc1ccc(NS(C)(=O)=O)cc1)CCc1ccc(NS(C)(=O)=O)cc1	inactive
CN1CCC(=C2c3ccccc3CC(=O)c3sccc32)CC1	inactive
C[C@](N)(Cc1ccc(O)c(O)c1)C(=O)O	inactive
COc1ccc(CCN(C)CCCC(C#N)(c2ccc(OC)c(OC)c2)C(C)C)cc1OC (stereo not given)	inactive
Fc1ccc([C@@H]2CCNC[C@H]2COc2ccc3c(c2)OCO3)cc1	inactive
Nc1nc2c(ncn2COC(CO)CO)c(=O)[nH]1	inactive
COc1cc2nc(N(C)CCCNC(=O)C3CCCO3)nc(N)c2cc1OC (stereo not given)	inactive

SMILES	outcome
CCOC(=O)C(C)(C)Oc1ccc(Cl)cc1	inactive
NC(=O)OCC(COC(N)=O)c1ccccc1	inactive
CN1CCN(C2=Nc3cc(Cl)ccc3Nc3ccccc32)CC1	inactive
Clc1ccc(C(c2ccccc2Cl)C(Cl)Cl)cc1 (stereo not given)	inactive
CC(C(=O)O)c1cccc(C(=O)c2ccccc2)c1 (stereo not given)	inactive
COc1nc(C)nc(Cl)c1NC1=NCCN1	inactive
NS(=O)(=O)c1cc2c(cc1Cl)NCNS2(=O)=O	inactive
O=c1[nH]cc(F)c(=O)[nH]1	inactive
COc1ccc2[nH]cc(CCNC(C)=O)c2c1	inactive
O=C1c2c(O)ccc(O)c2C(=O)c2c(NCCNCCO)ccc(NCCNCCO)c21	inactive
CN(C)CCC=C1c2ccccc2C=Cc2ccccc21	inactive
CC(=O)OCC(CCn1cnc2cnc(N)nc21)COC(C)=O	inactive
CC(C)NCC(O)COc1ccc(CCOCC2CC2)cc1 (stereo not given)	inactive
CCOC(=O)c1ncn2c1CN(C)C(=O)c1cc(F)ccc1-2	inactive
CN1C2CCC1CC(OC(=O)C(CO)c1ccccc1)C2 (stereo not given)	inactive
CS(=O)(=O)Nc1ccc([N+](=O)[O-])cc1Oc1ccccc1	inactive
COc1ccc(C2CNC(=O)C2)cc1OC1CCCC1 (stereo not given)	inactive
Cn1cnc2c1c(=O)[nH]c(=O)n2C	inactive
CNCCCC12CCC(c3ccccc31)c1ccccc12	inactive
Nc1ccn([C@H]2CC[C@@H](CO)O2)c(=O)n1	inactive
